The text below walks through data of the supplement of paper PMC4100887.

SMILES strings stand for the structures. Counter-ions that a name gives are not always drawn. ± gives the standard deviation of the averaged measurements.

One experiment deals with IMR-90. Description: relative cell viability (ATPlite) vs untreated control (fraction); higher = less toxic. As to conditions: 1 µM; 72 h.
Experiment [1] relates to K562. Described as above. To be noted: 1 µM; 72 h.
For experiment [2], the system named is K562. Description: relative cell viability (ATPlite) vs untreated control, with imatinib (fraction); higher = less toxic. As to conditions: 1 µM; 72 h; imatinib 0.125 µM. (In general: In ATP-based viability assays light output follows the ATP content of the culture.)

As to `Cn1sc(=O)n(Cc2ccccc2)c1=O` [GSK-3b Inhibitor I], the relative cell viability came out at 0.98 ± 0.13 in the experiment with IMR-90, 0.793 ± 0.027 with K562 [1] and 0.704 ± 0.031 in the experiment on K562 [2].

For `CC(C)(C)c1ccc(S(=O)(=O)Nc2ccc(-n3ccnc3)cc2)cc1` [Stem-Cell Factor/c-Kit Inhibitor, ISCK03], the values for the relative cell viability in the experiment with IMR-90, in the experiment on K562 [1] and in the experiment on K562 [2] were 0.897 ± 0.068, 0.818 ± 0.096 and 0.742 ± 0.038, respectively.

For `COc1ccc2c(c1)c1c3c(c4c5ccccc5n(C)c4c1n2CC(O)CN(C)C)C(=O)NC3=O` (stereo not given) [Gö 7874, Hydrochloride], the relative cell viability in the experiment with IMR-90 was found to be 0.87 ± 0.034; with K562 [1], 0.901 ± 0.025; in the experiment on K562 [2], 0.775 ± 0.031.

Regarding `COc1cc2ncnc(Nc3ccc(NC(=O)c4ccccc4)cc3)c2cc1OC` [Aurora Kinase Inhibitor II], the values for the relative cell viability with IMR-90, in the experiment on K562 [1] and in the experiment on K562 [2] were 0.92 ± 0.071, 0.909 ± 0.055 and 0.783 ± 0.027, respectively.

Regarding `CCCCCCCCCCCCCCCCn1cc[n+](Cc2ccccc2)c1C` [eEF-2 Kinase Inhibitor, NH125], the relative cell viability amounted to 0.948 ± 0.11 with IMR-90, 0.506 ± 0.092 in the experiment on K562 [1] and 0.401 ± 0.1 in the experiment on K562 [2].

Take `C[S+]([O-])c1ccc(-c2nc(-c3ccc(F)cc3)c(-c3ccncc3)[nH]2)cc1` (stereo not given): the relative cell viability is 0.994 ± 0.062 in the experiment with IMR-90, 0.921 ± 0.054 with K562 [1] and 0.751 ± 0.048 in the experiment with K562 [2].

`CC(C)n1cnc2c(NCc3ccccc3O)nc(NCCCO)nc21` [Cdk Inhibitor, p35]: the relative cell viability was 1.04 ± 0.054 with IMR-90, 0.855 ± 0.056 in the experiment with K562 [1] and 0.779 ± 0.03 with K562 [2].

With `NCCNc1ncc(C(N)=O)c(Nc2cccc(C(F)(F)F)c2)n1` [Syk Inhibitor II], the values for the relative cell viability in the experiment on IMR-90, in the experiment on K562 [1] and in the experiment with K562 [2] were 0.974 ± 0.079, 0.949 ± 0.058 and 0.773 ± 0.048, respectively.

Turning to `COc1ccc(COc2ccc(Cc3cnc(N)nc3N)cc2OC)cc1` [cFMS Receptor Tyrosine Kinase Inhibitor], the relative cell viability with IMR-90 stood at 1.05 ± 0.12; in the experiment on K562 [1], 0.789 ± 0.061; in the experiment with K562 [2], 0.699 ± 0.007.

With `NC(N)=NCCNS(=O)(=O)c1cccc2cnccc12` [HA 1004, Dihydrochloride], the figures for the relative cell viability in the experiment on IMR-90, in the experiment with K562 [1] and in the experiment with K562 [2] were 1.01 ± 0.1, 0.851 ± 0.066 and 0.756 ± 0.015, respectively.
